According to PubChem BioAssay AID1578 (Sanford-Burnham Center for Chemical Genomics, 2009):
The campaign covered roughly 290,000 compounds. About 3,000 (1%) were called active. Cut-off read from the data, not from the text of the source: active = inhibition mostly above about 36% (no sharp cut-off); inactive = mostly below about 34%. What follows is part of a selection rich in actives, with near analogues and random picks from the rest.

Test: inhibition of NOD1-driven NF-kB reporter – cell-based, luminescence, uHTS, primary screen (AID 1578);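 note: HEK-293T reporter cells stimulated with the NOD1 agonist gamma-tri-DAP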
Conditions: NOD1-driven NF-kB luciferase reporter cells, at 4 µM, hits give high values

inhibition, inactive:
Cc1ccc(C(=O)CC2(O)C(=O)N(C)c3ccccc32)s1 (stereo not drawn) -9.2%, COc1ccccc1-c1cc(-c2ccccc2)nc(=O)[nH]1 -2.4%, O=C(CCCCCN1C(=O)CCC1=O)NCc1ccccc1 -1.8%, O=C(CSc1nnnn1-c1ccccc1)Nc1ccccc1 -15.6%, COc1ccc(CCNC(=O)CCn2c(SCC#N)nc3ccccc3c2=O)cc1OC 10.3%, CC1C/C(=N\NC(N)=S)c2cc(Cl)ccc2S1 (stereo not drawn) 3.3%, O=C(Nc1ccccc1)Nc1cccc(C(F)(F)F)c1 -33.9%, COc1ccc(NC(=O)CN(c2ccc(OC)cc2)S(=O)(=O)c2c(C)nn(C)c2C)cc1 -15.1%, Cc1ccc(C)c(NC(=O)CN(C)C(=O)CSC(C)C(=O)Nc2cc(C)on2)c1 (stereo not drawn) -0.8%, CCn1cc(CNC(=O)c2ccc(OC3CCN(Cc4ccccn4)CC3)cc2)cn1 -0.8%, O=C1CCc2cc(S(=O)(=O)N3CCC(C(=O)NCc4ccccn4)CC3)ccc2N1 -15.8%, COc1ccccc1N(C)S(=O)(=O)c1ccc(Cl)c(C(=O)NCCCN2CCOCC2)c1 -22.8%, Cc1ccc(Nc2nc(-c3sc(C)nc3C)cs2)cc1 -5%, O=C(CCCCC(=O)NCCCc1ccccc1)NCCCc1ccccc1 -23.1%, CCOc1cc(C(=O)Nc2ccc3c(c2)OCO3)ccc1OC(F)F -17.4%, COc1ccc(C(=O)C(OC(=O)CNC(=O)c2ccco2)c2ccccc2)cc1 (stereo not drawn) -7.7%, COc1ccc2cc3c(N)nn(C(=O)Cc4ccc(Cl)cc4)c3nc2c1 14.9%, Cc1ccc(N2CC(C(=O)N3CCCc4ccccc43)CC2=O)cc1 (stereo not drawn) -10.4%, CCOc1ccccc1NC(=O)CSc1ccccc1 -13.6%, O=S(=O)(N/N=C\c1ccc2c(c1)OCO2)c1ccc(F)cc1 -7.6%, CS(=O)(=O)c1cnc(-c2ccccc2)nc1-c1ccccc1Cl 23.1%, COC(=O)c1cnn(-c2ccc(Cl)cc2)c1/C=N/NC(N)=S 5.8%, CCc1ccc(/C=C/c2c[nH]c3ccccc23)[n+](CC)c1 -7.1%, N#C/C(=C\c1cn(-c2ccccc2)nc1-c1cccnc1)c1nnc2n1CCCCC2 -13%, O=C(CCCN1C(=O)/C(=C\c2cccs2)SC1=S)Nc1cc([N+](=O)[O-])ccc1O 26.3%, Cc1nc2cc(CO)ccc2n1C -15.3%, O=C(Cc1ccc([N+](=O)[O-])cc1)NCc1ccc2c(c1)OCO2 -15.5%, O=C(NNC(=S)Nc1ccc(Cl)cc1)c1ccccc1OC(F)F -11.7%, CN(C)CCNC(=O)/C(=C/c1ccc(-c2cccc([N+](=O)[O-])c2)o1)NC(=O)c1ccccc1 4.2%, Cc1ccc(NC(=O)CSc2nc(N)c3c4c(sc3n2)CSC(C)(C)C4)cc1 22.5%, Cc1ccc(N(c2ncnc(N)c2[N+](=O)[O-])C2CCCCC2)cc1 22.2%, O=C1N2c3ccccc3CCc3cccc(c32)C1(O)C(F)(F)F (stereo not drawn) -26.6%, CCCN(CCC)c1ccc(/C=C/c2ccc3cc(OCC)ccc3n2)cc1 -1.6%, CC(C)(C)n1cnc2cc(NS(=O)(=O)c3ccc(Br)cc3)ccc21 7.7%, COc1ccccc1NC(=O)Cn1cnc2c(nc3n2CCCCC3)c1=O -24.1%, O=C(CSc1ncn[nH]1)NCCCc1ccccc1 -16.5%, COc1ccc(C(=O)N/C(=C\c2cn(S(=O)(=O)N(C)C)c3ccccc23)C(=O)N2CCOCC2)cc1 -6.8%, CC1(O)CC(c2ccc(Cl)cc2)=NN1C(=O)c1ccc(Cl)cc1 (stereo not drawn) -27.7%, Cc1c(NC(=S)NC(=O)CC(C)C)c(=O)n(-c2ccccc2)n1C -31.4%, CC(=O)Oc1ccc(/C=C(\NC(=O)c2ccco2)C(=O)Nc2ccc(C(C)=O)cc2)cc1 -31.3%, COc1cc(C=O)ccc1OC(=O)c1ccc(C(C)C)cc1 -9.5%, Cc1cc(C)n(NC(=S)NC2CCCC2)c(=O)c1C#N -10.5%, COc1ccc2cc(CO)c(Cl)nc2c1 -28.1%, O=[N+]([O-])c1cc(S(=O)(=O)C(F)(F)F)ccc1Sc1nc2ccccc2[nH]1 46.1%, Cc1nnc(NC(=O)CN2CCN(Cc3ccccc3Cl)CC2)s1 -8.9%, CC(c1ccco1)N(C(=O)C12CC3(C)CC(C)(CC(C)(C3)C1)C2)c1ccccn1 (stereo not drawn) -2%, COc1ccc(C(=O)/C=C/c2ccc(OC)c(O)c2)c(F)c1 36.2%, CC(C)C1Nc2ccc(C(=O)NCc3ccco3)cc2NC1=O (stereo not drawn) -8.3%, C/C(=N\NC(=O)c1cc(C)nc2ccccc12)c1ccco1 -18.1%, CCOC(=O)c1c(/N=C/c2cc([N+](=O)[O-])ccc2O)sc(C)c1C -20.3%, Cc1oc(-c2cccs2)nc1CS(=O)CC(=O)NCc1ccc2c(c1)OCO2 (stereo not drawn) 1.1%, Cc1ccc(N=Nc2c(N)[nH]n3c(=O)cc(C)nc23)cc1 -20.5%, CCOC(=O)C1(Nc2nccs2)Sc2ccccc2NC1=O (stereo not drawn) 24.1%, COC(=O)c1c(N)sc(Cc2ccccc2)c1C -28.7%, CC(=O)Nc1ccc(NC(=O)c2ccc(CN3CCc4ccccc4C3)cc2)cc1 21.2%, COc1cccc2sc(/N=C/N(C)C)nc12 4.3%, COc1cc(/C=C2\CC/C(=C\c3cc(OC)c(OC)c(OC)c3)C2=O)cc(OC)c1OC 23%, Cc1nnc(SCC(=O)NC(=O)Nc2ccc3c(c2)OCCO3)s1 -25.8%, COc1ccc(C(=O)NC(=S)NNC(=O)[C@H]2C[C@@H]2c2ccccc2)cc1OC -2.6%, CC(/C=C/c1ccccc1)=N/NC(=O)CNC(=O)c1ccc2c(c1)OCO2 5.3%, COc1ccc(-c2cc(=O)oc3cc(OC(C)C(=O)O)ccc23)cc1 (stereo not drawn) 29.6%, COc1ccc(OC)c(NC(=O)COC(=O)/C=C/c2c(C)nn(C3CCS(=O)(=O)C3)c2Cl)c1 (stereo not drawn) -5%, c1csc(-c2nc(N3CCOCC3)c3ccccc3n2)c1 -9.5%, CC(OC(=O)c1ccco1)C(=O)Nc1ccc(Cl)cn1 (stereo not drawn) -26.7%, COc1ccc(-n2c(=O)c(CCC(=O)N(C)Cc3ccccc3C)nc3ccccc32)cc1 -8.4%, Cc1c(C(=O)O)oc2ccc(S(=O)(=O)N3CC(C)CC(C)C3)cc12 (stereo not drawn) -13%, COc1cccc2cc(C(=O)NCc3ccc(C)cc3)c(=N)oc12 18.3%, O=C(c1ccc(Br)cc1)C(CN1CCOCC1)c1ccccc1 (stereo not drawn) 5.4%, COc1ccc(C)cc1N(C(=O)c1ccc(C#N)cc1)C1=NC(C)(C)CS1 -8.3%, CCOC(=O)/C(C#N)=C\c1cccnc1 -19.2%, Cc1cc(=O)oc2c(C)c(OCC(=O)NCCCn3ccnc3)ccc12 1.8%, CCOc1ccc(C(=O)NCC(=O)OCC(=O)N2C(C)CCCC2C)cc1 (stereo not drawn) -9.2%, CCOC(=O)c1c(NC(=O)c2cccs2)sc2c1CCN(C(=O)OCC)C2 14%, CC(C)COP(=O)(c1ccc(N(C)C)cc1)C(O)c1ccc(N(C)C)cc1 (stereo not drawn) 2.4%, CCCCNC(=S)Nc1ccc(Cl)cc1 0.1%, CC1CN(S(=O)(=O)c2ccc(C(=O)Nc3ccc(S(=O)(=O)Nc4ncccn4)cc3)cc2)CC(C)O1 (stereo not drawn) -34.7%, CCOC(=O)CSC1=NN2CCS(=O)(=O)N=C2S1 -12.9%, CCSc1nnc(NC(=O)c2cccnc2)s1 -21.5%

inhibition, active:
O=C(CCC1CCCCC1)Nc1nnc(C(F)(F)F)s1 77.4%, Cc1nn(-c2ccccc2Cl)c(Cl)c1/C=N/Nc1nc2ccccc2s1 87.9%, CC(Sc1nc(N)c2c3c(sc2n1)CSC(C)(C)C3)C(=O)Nc1ccccc1 (stereo not drawn) 66.5%, N#CC(C#N)=C1C=CC=CN1/C(=C\c1ccco1)C(=O)c1ccc(Cl)cc1 104%, N#C/C(=C(/O)c1ccc([N+](=O)[O-])s1)c1nc2ccccc2[nH]1 71.6%, COc1cc(O)cc2cc3c(c(O)c12)C(=O)CC(C)(O)O3 (stereo not drawn) 51.8%, O=C1C=C(NCc2ccccc2)c2ccccc2C1=O 78.8%, O=C(NCc1cn2ccccc2n1)c1ccco1 54%, CCc1cc2c3c(c1)C1(C(=O)N3C(C)(C)C=C2C)C(C#N)=C(N)Oc2[nH]c(=O)[nH]c(=O)c21 (stereo not drawn) 54.6%, COc1ccc(C(=O)C2CCCN(Cc3cc(C)c(O)c(C)c3)C2)c(OC)c1 (stereo not drawn) 110%, COc1ccc2c(c1)[nH]c1c(N3CCN(Cc4ccc5c(c4)OCO5)CC3)ncnc12 86%, N#Cc1cc(Cl)c(NCC2CCCO2)cc1C#N (stereo not drawn) 83.4%, N#Cc1nc(Cc2ccccc2)oc1NCc1ccccc1Cl 57%, Cc1cc2oc(=O)cc(C)c2cc1NC(=O)CCl 42.5%, CC(C)(C)c1ccc(Oc2ccc(N)cn2)cc1 65.9%
